# For some assays here: Measured potencies and affinities stand elsewhere.
# Key:
# Parameters in all cases: scale not given: direction of the effect not stated beside the values
# [1] = biological target: Protein translocase subunit SecA (Escherichia coli (strain K12)) (UniProt P10408); assay: Assay to Identify E. coli SecA ATPase Inhibitors; assay type: functional; details: 30 µM
# [2] = biological target: T1, Ubiquitin-activating enzyme e1, putative (Leishmania donovani (strain BPK282A1)) (UniProt E9BSI1); assay: Leishmania donovani Ubiquitin Activating Enzyme (LdE1); assay type: functional; details: 30 µM
# T1 sequence (whole entry): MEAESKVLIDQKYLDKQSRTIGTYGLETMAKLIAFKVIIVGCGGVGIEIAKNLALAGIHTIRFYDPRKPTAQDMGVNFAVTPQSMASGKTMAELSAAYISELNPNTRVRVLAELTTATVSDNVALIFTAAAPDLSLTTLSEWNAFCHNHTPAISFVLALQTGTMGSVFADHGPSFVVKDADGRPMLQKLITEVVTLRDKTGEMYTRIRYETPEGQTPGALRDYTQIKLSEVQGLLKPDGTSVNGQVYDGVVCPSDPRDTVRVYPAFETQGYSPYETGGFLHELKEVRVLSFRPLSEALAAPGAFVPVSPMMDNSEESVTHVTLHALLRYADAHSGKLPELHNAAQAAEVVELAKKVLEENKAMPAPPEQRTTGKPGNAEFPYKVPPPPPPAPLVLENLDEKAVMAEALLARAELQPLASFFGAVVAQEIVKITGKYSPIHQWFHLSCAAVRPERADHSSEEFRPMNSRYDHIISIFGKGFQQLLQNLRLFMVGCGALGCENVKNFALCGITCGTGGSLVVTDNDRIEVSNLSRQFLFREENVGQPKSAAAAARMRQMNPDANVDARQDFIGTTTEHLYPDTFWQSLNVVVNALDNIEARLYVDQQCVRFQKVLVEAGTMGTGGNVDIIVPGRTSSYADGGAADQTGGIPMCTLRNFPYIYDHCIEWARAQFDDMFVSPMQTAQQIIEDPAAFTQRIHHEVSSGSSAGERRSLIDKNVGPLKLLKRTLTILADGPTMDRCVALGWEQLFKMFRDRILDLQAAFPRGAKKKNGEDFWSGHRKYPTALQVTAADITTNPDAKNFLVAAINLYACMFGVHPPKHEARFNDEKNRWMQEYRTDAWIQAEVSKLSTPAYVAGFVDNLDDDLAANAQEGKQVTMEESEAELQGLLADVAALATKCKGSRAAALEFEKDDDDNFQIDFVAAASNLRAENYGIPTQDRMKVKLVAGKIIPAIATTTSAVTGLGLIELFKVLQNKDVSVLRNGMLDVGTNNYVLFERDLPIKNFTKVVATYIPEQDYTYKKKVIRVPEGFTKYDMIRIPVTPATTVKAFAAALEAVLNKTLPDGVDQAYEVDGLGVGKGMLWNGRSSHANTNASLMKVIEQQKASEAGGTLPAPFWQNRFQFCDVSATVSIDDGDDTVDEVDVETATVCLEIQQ
# [3] = biological target: AMP-activated protein kinase, AMPK (Homo sapiens) (UniProt P54646+O43741+P54619+Q9UGJ0+Q9Y478+Q13131+Q9UGI9); assay: AMP-dependent Kinase enzyme assay. An in vitro enzyme assay that detects ADP turnover that is directly proportional to AMPK activity. This uses naive AMPK that is activated during the assay with MK-8722; assay type: functional; details: 30 µM
# [4] = biological target: Sialic acid-binding Ig-like lectin 9 (Homo sapiens) (UniProt Q9Y336); assay: Hs-Siglec9 ALPHAscreen SOP 20170721; details: 10 µM
# Trypanosoma cruzi = assay: Trypanosoma cruzi phosphomannomutase and mannose-1-phosphate guanylyltransferase assay; assay type: functional; details: 10 µM
# [5] = biological target: T2, Arginase-2, mitochondrial (Homo sapiens) (UniProt P78540); assay: in vitro enzyme assay to detect the production of urea directly proportional to the activity of Arginase II; assay type: functional; details: 33.3 µM; note: in the data most compounds retested in dose-response had high values
# T2 sequence (whole entry): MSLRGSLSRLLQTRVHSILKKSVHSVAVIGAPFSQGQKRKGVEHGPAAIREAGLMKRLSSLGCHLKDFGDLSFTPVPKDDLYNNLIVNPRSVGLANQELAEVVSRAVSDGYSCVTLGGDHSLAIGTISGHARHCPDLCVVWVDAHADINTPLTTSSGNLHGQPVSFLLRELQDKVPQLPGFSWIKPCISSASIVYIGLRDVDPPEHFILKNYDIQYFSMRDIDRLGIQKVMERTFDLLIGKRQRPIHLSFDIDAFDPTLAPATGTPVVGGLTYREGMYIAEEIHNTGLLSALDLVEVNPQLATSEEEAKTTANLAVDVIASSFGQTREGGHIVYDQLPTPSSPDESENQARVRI
# [6] = biological target: T3, Proteasome subunit beta (Trypanosoma cruzi) (UniProt O96673); assay: Trypanosoma cruzi proteasome chymotrypsin-like activity (TcProtChymo) assay.; note: in the data most compounds retested in dose-response had high values; assay type: functional; details: 9.37 µM
# T3 sequence (whole entry): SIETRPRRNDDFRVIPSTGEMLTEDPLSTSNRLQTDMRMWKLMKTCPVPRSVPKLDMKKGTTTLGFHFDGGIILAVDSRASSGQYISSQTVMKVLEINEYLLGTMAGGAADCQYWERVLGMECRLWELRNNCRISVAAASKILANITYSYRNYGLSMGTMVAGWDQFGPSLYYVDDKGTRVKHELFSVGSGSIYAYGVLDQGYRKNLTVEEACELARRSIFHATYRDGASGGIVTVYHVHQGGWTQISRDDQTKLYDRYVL
# Homo sapiens = organism: Homo sapiens; assay: To identify inhibition of the IFN signalling (Jak-Stat) pathway via expression of an eGFP reporter gene under the control of an IFN-stimulated response element (ISRE) containing MxA promoter.; assay type: functional; details: 30 µM
# [7] = biological target: T4, Tyrosyl-tRNA synthetase, putative (Trypanosoma cruzi (strain CL Brener)) (UniProt Q4DSP6); assay: Trypanosoma cruzi tyrosyl tRNA synthetase (TcYRS) _High Tyrosine SOP; assay type: functional; details: 30 µM; note: in the data most compounds retested in dose-response had high values
# T4 sequence (whole entry): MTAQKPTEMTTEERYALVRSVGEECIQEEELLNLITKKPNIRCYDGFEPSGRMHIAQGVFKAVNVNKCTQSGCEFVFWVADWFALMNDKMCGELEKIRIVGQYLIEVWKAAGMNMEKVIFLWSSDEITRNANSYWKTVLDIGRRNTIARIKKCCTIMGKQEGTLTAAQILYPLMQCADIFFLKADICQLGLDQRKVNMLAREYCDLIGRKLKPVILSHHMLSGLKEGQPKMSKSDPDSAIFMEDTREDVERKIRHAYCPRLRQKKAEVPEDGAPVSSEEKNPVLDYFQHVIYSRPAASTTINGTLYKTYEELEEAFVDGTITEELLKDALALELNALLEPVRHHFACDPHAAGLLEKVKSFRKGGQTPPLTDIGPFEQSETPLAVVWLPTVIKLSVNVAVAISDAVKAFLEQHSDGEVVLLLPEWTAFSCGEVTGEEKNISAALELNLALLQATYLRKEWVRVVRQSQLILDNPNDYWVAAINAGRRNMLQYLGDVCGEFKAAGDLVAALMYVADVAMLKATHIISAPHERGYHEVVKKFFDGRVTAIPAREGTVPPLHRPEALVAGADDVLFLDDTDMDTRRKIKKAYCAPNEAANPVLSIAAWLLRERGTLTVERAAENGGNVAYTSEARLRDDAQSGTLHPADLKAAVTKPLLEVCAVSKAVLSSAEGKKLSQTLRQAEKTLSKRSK
# [8] = biological target: T4, Tyrosyl-tRNA synthetase, putative (Trypanosoma cruzi (strain CL Brener)); assay: Trypanosoma cruzi tyrosyl tRNA synthetase (TcYRS) SOP; assay type: functional; details: 30 µM
# [9] = biological target: Chromo domain-containing protein 1 (Saccharomyces cerevisiae (strain ATCC 204508 / S288c) (Baker's yeast)) (UniProt P32657); assay: ScCHD-1 Enzyme Inhibition Assay; assay type: functional; details: 30 µM; note: in the data most compounds retested in dose-response had high values
# Sequence of Chromo domain-containing protein 1 (Saccharomyces cerevisiae (strain ATCC 204508 / S288c) (Baker's yeast)) (P32657 whole entry, the tested form may be a part): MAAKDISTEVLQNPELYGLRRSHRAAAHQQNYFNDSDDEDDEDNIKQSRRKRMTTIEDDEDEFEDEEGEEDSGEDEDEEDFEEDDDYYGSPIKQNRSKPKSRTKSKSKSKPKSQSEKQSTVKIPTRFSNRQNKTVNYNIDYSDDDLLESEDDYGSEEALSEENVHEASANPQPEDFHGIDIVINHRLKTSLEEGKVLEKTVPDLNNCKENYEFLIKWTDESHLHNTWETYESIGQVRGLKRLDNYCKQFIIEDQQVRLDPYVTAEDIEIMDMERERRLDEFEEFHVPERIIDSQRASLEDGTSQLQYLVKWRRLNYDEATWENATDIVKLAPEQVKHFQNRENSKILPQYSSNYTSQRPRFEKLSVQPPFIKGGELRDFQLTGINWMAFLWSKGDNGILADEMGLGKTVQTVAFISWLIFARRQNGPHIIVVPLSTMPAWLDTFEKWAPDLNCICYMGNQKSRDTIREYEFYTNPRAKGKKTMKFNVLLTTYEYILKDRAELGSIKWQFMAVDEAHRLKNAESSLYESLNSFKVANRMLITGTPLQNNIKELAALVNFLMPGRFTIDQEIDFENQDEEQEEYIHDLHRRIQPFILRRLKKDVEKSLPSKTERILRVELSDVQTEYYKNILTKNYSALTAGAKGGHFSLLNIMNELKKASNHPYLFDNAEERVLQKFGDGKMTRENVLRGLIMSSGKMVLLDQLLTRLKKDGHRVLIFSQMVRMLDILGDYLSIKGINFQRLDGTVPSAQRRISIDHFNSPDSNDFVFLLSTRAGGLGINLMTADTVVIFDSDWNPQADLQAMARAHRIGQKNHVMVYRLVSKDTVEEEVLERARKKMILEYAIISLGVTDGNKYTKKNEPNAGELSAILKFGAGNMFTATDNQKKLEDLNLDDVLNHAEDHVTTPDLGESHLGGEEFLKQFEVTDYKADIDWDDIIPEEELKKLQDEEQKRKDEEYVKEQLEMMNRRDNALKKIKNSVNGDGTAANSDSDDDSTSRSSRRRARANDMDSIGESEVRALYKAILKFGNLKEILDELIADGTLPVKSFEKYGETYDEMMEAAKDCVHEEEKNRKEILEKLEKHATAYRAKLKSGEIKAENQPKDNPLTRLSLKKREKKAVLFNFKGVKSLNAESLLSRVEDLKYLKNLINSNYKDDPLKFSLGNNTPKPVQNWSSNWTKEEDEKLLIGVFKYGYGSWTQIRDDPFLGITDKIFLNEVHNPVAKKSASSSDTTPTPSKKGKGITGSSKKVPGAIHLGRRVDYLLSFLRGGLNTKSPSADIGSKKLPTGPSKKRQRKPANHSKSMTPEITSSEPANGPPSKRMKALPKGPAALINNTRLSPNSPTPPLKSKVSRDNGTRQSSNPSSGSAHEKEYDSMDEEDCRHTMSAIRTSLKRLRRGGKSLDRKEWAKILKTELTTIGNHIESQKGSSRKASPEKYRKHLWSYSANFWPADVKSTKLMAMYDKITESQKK
# Sequence of Sialic acid-binding Ig-like lectin 9 (Homo sapiens) (Q9Y336 whole entry): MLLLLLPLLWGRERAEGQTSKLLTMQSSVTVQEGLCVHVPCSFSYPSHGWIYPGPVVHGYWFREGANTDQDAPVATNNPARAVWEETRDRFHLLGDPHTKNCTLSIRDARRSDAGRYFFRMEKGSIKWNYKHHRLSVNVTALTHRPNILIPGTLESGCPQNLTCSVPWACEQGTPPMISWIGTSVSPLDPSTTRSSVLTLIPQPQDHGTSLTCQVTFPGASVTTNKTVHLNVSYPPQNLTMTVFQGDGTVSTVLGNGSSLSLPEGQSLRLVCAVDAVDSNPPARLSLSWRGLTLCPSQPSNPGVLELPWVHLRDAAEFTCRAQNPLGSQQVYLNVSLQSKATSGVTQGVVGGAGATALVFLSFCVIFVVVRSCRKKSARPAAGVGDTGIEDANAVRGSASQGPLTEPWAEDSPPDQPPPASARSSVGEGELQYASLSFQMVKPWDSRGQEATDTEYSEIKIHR
# Sequence of Protein translocase subunit SecA (Escherichia coli (strain K12)) (P10408 whole entry): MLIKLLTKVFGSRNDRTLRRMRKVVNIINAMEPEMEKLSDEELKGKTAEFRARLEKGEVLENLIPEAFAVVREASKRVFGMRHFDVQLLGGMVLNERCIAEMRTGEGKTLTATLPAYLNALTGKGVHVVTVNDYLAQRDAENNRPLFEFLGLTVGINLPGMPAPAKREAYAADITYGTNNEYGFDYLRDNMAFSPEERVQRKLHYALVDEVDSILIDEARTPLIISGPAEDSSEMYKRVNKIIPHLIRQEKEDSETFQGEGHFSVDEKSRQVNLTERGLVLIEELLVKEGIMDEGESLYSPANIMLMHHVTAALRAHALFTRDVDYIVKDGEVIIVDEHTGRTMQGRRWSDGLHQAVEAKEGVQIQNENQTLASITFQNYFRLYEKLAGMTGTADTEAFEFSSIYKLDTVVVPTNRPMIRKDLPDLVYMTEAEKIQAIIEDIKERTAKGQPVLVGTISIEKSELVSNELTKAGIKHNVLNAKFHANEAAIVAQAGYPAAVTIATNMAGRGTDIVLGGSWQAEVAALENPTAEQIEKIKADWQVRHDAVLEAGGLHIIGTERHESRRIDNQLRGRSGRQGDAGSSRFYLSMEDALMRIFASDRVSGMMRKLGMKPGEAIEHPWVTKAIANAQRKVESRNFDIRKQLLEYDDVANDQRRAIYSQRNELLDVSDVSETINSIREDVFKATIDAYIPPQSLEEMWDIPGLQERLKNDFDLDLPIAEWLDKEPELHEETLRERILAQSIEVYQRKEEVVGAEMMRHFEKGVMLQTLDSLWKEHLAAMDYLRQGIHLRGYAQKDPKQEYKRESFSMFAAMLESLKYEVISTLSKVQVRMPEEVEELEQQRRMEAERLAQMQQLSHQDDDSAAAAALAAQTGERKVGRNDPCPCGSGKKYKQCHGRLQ
SMILES,Percent Effect [1] [%],Percent Effect [2] [%],Percent Effect [3] [%],Percent Effect [4] [%],Percent Effect (Trypanosoma cruzi) [%],Percent Effect [5] [%],Percent Effect [6] [%],Percent Effect (Homo sapiens) [%],Percent Effect [7] [%],Percent Effect [8] [%],Percent Effect [9] [%]
CCc1nccn1C1CCCN(C(=O)c2ccc3[nH]c(=O)[nH]c3c2)C1 (stereo unspecified),-10.8,7.79,-15.1,18.9,8.24,2.85,5.41,14.2,8.74,21.9,-4.1
CN(Cc1ccco1)C[C@H]1OC[C@@H]2CCN(Cc3cccs3)C[C@@H]21,1.17,-2.67,4.12,7.42,-3.28,-50.7,-3.59,-15.4,-1.04,-37.5,-2.22
COCC(=O)N1CCO[C@H]2[C@H](OC)CC[C@@H]21,-6.12,5.41,1.82,-0.654,-4.79,4.78,21.8,9.88,1.08,5.13,1.01
O=C(NCCO)Nc1cccc(Cl)c1SC(F)F,-7.96,-1.39,0.408,20.6,-3.01,0.883,13.9,28.9,-5.26,-15.4,-1.91
CC(=O)N(Cc1noc(C2CC2)n1)C1CCN(Cc2nccn2C)C1 (stereo unspecified),-1.42,16.2,-8.4,-4.39,-6.22,-4.25,11.1,11.5,3.96,18.3,-5.65
COCC1CC2(CCN(C(=O)c3cc(C)oc3C)CC2)CN1C(C)C (stereo unspecified),-2.57,0,-9.18,-4.84,2.15,-1.25,9.21,1.95,8.91,15.8,-7
Cc1nc(C)n(CC2CN(CC(=O)Nc3nccs3)CCO2)n1 (stereo unspecified),-0.715,1.39,-0.871,15.8,3.98,10.6,7.19,20.3,5.26,10.3,-1.52
CC(C)c1nn(C)c(N(C)C)c1CNCC(O)c1ccccc1F (stereo unspecified),-3.41,18.2,-14.7,3.26,0.562,-1.07,4.39,10.4,6.8,7.32,-8.47
O=C(C1COCCO1)N1CCN(Cc2ccc3c(c2)CCO3)CC1 (stereo unspecified),-1.12,-5.26,-0.262,5.55,1.21,-2.52,-0.0846,-4.94,3.45,3.7,-2.12
CC(C)C(C(=O)N1CCN(Cc2ccncc2)CC1)n1cncn1 (stereo unspecified),-4.08,7.79,4.2,5.43,0.0983,-11,3.83,-1.24,3.23,11.1,2.61
CC(=O)N1CCC(CN2CCN(Cc3nccn3C)C(C)C2)CC1 (stereo unspecified),-0.614,18.9,-4.02,-8.56,-2.14,4.25,14.5,17.6,9.9,15.8,-2.18
CCc1nc(CN2CCOC(Cn3nc(C)nc3C)C2)no1 (stereo unspecified),-1.49,23.7,2.58,-7.19,-2.33,4.32,3.64,5.43,8.37,18.5,-6.23
Cc1cc(C)n(CC2CCCN2C(=O)c2cnn(C)c2C2CC2)n1 (stereo unspecified),-0.918,2.7,11.2,10.3,0.65,-0.554,0.718,9.84,2.97,1.22,10.5
CC(C)CNC(=O)[C@H]1CCS(=O)(=O)[C@@H]2CN(Cc3ccc(Cl)cc3)C[C@H]12,-2.67,2.7,-1.66,-4.02,1.17,2.5,22.7,-6.94,11.9,13.4,-1.05
COc1ccc(C(C)=O)c(OCC(=O)NC(C)c2ccc(F)cc2)c1 (stereo unspecified),-0.739,10.8,-5.53,8.21,5.77,23.6,9.19,-11.8,0,11.1,-6.76
CC(C)c1noc(CCC(=O)NC(C)c2nnc3n2CCCCC3)n1 (stereo unspecified),-2.21,-2.7,-3.53,-8.65,-1.47,-2.23,2.83,-7.58,-9.68,1.24,80

# From ChEMBL document CHEMBL3988442, “University of Dundee, Small-Polar-MMV Screening Library” (2021)
